Screening data from PubChem BioAssay.
MITF primary: inhibitors of human MITF; O75030; AlphaScreen MITF homodimerization, bead proximity signal; inhibition, % at 2.6 µM; 650,000 compounds, 0.91% hits; AID 1259374; in the data active = inhibition above about 50%
FBW7 activator: human FBW7 E3 ligase activation, primary screen; AlphaScreen FBW7–phospho-cyclin E peptide binding, activator screen; normalized activity (activation), % at 26.1 µM; 650,000 compounds, 0.13% hits; in the data active = normalized activity above about 1.9%;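 note: purified mutant Fbw7 with reduced substrate affinity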
TEAD-YAP inh: TEAD-YAP interaction inhibition; HEK-TIYL cells, TEAD-Gal4/YAP UAS-luciferase luminescence; inhibition, % at 9.12 µM; 640,000 compounds, 1.4% hits; in the data active = inhibition above about 32%
GPR151 activ: activates the human receptor GPR151. 650,000 compounds, 1% hits. activation, % at 11.2 µM. Q8TDV0. PathHunter beta-arrestin GPR151 cells, luminescence; in the data active = activation above about 4.9%
Target sequence (Q8TDV0 whole entry, looked up): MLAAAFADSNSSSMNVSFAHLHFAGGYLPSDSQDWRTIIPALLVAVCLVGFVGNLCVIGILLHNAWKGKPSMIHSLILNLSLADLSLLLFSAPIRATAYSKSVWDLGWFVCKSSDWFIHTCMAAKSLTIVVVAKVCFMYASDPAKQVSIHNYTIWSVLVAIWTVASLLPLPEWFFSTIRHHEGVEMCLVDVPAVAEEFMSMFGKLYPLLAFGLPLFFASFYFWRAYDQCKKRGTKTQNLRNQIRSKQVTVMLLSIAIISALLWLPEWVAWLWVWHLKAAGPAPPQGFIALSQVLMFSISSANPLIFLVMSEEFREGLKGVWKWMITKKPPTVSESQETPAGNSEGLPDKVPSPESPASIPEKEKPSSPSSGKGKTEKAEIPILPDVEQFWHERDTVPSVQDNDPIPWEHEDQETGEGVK
Numbers stand for hits; i = inactive; ! = a repeat was not active. This is a sample that favours compounds with a hit; in the whole collection about 3.5% have one here.

SMILES	MITF primary	FBW7 activator	TEAD-YAP inh	GPR151 activ
COc1ccc(C(=O)c2cc([N+](=O)[O-])ccc2N2CCOCC2)cc1	i	i	60	i
COc1ccccc1-n1c(CNC(=O)COc2ccccc2)nnc1SCC(=O)N1N=C(c2cccs2)CC1c1ccc(C)cc1 (stereo unspecified)	i	i	41	i
O=C(Nc1nncs1)c1cccc(Br)c1	i	i	i	i
Cc1ccc(-c2nc3ccccc3s2)cc1NC(=O)c1cccc2c(Br)cccc12	i	i	i	i
CCCCCNc1nc(-c2ccco2)c2c(c1C#N)CCCC2	i	i	i	i
c1ccc(-c2ccn[nH]2)c(Nc2ccnc(Nc3ccc(N4CCOCC4)cc3)c2)c1	i	i	38.2	i
COc1ccc(N2Cc3ccc(C(=O)N/N=C/c4ccco4)cc3C2)cc1	i	i	i	i
CC1=C(C#N)C(c2ccc(C)cc2)C2=C(CC(c3ccccc3)CC2=O)N1 (stereo unspecified)	i	i	32.3	i
Oc1cc(O)c2c(c1)O[C@H](c1cc(O)c(O)c(O)c1)[C@H](O)C2	87	i	i	i
CC(=O)Oc1ccccc1C(=O)Nc1cccc(C(F)(F)F)c1	i	i	65.0	i
COc1ccc(Cc2noc(-c3ccc([N+](=O)[O-])o3)n2)cc1OC	i	i	67	i
CCOC(=O)c1sc(NC(=O)c2ccco2)c(SC#N)c1C	i	i	34	i
CNCCCOc1c(C)cc(Cl)cc1Br	i	i	i	i
NC(=O)c1ccc(N2CCN(S(=O)(=O)c3ccccc3)CC2)c([N+](=O)[O-])c1	i	i	34	i
COc1cccc(C(=O)Nc2cccc(N3CCCC3=O)c2)c1	i	i	i	i
Cc1ccc2ccc(C(Nc3ccccn3)c3cccnc3)c(O)c2n1 (stereo unspecified)	i	i	i	i
COCCOC(=O)C1=C(C)NC2=C(C(=O)CC(c3ccccc3)C2)C1c1ccc(OCc2ccccc2)cc1 (stereo unspecified)	i	3.4	i	i
O=C1c2ccc3c4c(ccc(c24)C(=O)N1CCCCO)C(=O)N(CCCCO)C3=O	i	i	79	i
C#CCOc1ccc(/C=C2/C(=O)ON=C2C)cc1OC	i	i	i	i
COc1cccc(NC(=O)c2cnc(N3CCN(c4ccccc4OC)CC3)c3ccccc23)c1	i	i	i	i
Cc1ccc2c(c1)NC(=O)C(Cl)(C(F)(F)F)O2 (stereo unspecified)	i	i	i	i
CCCNc1nc(Nc2ccncc2)nc2c1ncn2-c1ccsc1	i	i	56	i
O=C(NCCc1ccccc1)c1ccc(OC2CCN(C(=O)c3cscn3)CC2)cc1	i	i	64	i
C=CCNC(=O)/C(C#N)=C/c1c(Oc2ccccc2C)nc2c(C)cccn2c1=O	i	i	41	i
OC[C@@H]1CCCN1c1ccnc2c(-c3ccc4ccccc4c3)cnn12	i	i	60	i
SMILES	MITF primary	FBW7 activator	TEAD-YAP inh	GPR151 activ
CC1CCCCN1C(=O)CSc1nnc(-c2ccc3c(c2)OCO3)o1 (stereo unspecified)	i	i	i	i
Cn1cnc([N+](=O)[O-])c1Sc1nc2ccccc2[nH]1	i	i	56	i
CCOC(=O)c1ccc(NC(=O)c2cc([N+](=O)[O-])ccc2Cl)cc1	i	i	39	i
COc1ccc(-n2nc3ccc(NC(=O)c4ccco4)cc3n2)cc1	i	i	i	i
Cc1cc(C(=O)NCc2cc(C(=O)O)co2)c(C)o1	i	i	i	i
O=C(Cn1cnc2sc(-c3ccccc3)cc2c1=O)Nc1ccccc1Cl	i	i	i	i
OC1CCC(Nc2nccn3c(-c4ccc5c(c4)OCO5)cnc23)CC1 (stereo unspecified)	i	1.9	i	i
COc1cccc(CC2=NOC(C(=O)NCc3cnc4ccccc4c3)C2)c1 (stereo unspecified)	i	i	35.0	i
CCOc1ccc(CN2CCOc3ccc(CN4CCN(C(C)=O)CC4)cc3C2)cc1	i	i	37.5	i
CNC(=O)C1CCN(S(=O)(=O)c2cc(C)ccc2OC)CC1	i	i	i	i
CCSCCOC(=O)C1=C(C)NC2=C(C(=O)CCC2)C1c1ccc(Br)cc1 (stereo unspecified)	i	2.0	i	i
C=CCN(CC=C)S(=O)(=O)c1ccc(NC(=O)CCC(=O)O)cc1	i	i	i	i
OCc1cccc(-c2cnn3c(NCc4ccccn4)ccnc23)c1	i	i	77	i
O=C1CCCN1CCCNc1nc(Nc2ncccn2)nc2c1ncn2-c1ccccc1	i	i	i	i
COc1ccc(C2C(C(=O)N3CCN(c4ccccc4OC)CC3)c3ccccc3C(=O)N2c2ccc(OC)cc2)cc1 (stereo unspecified)	i	i	34	i
COc1ccc(/C=C/c2nc(=O)c(-c3ccccc3)c(C)n2-c2ccccc2)cc1OC	i	i	i	i
CCOc1ccc(OCCC(=O)Nc2ccc(NC(C)=O)cc2)cc1	i	i	i	i
COc1cccc(N=c2c([N+](=O)[O-])nn(-c3ccc(Cl)cc3)n2O)c1	i	i	i	i
CC(=O)NC(=S)Nc1sc2c(c1C#N)CCCCC2	i	i	65.9	i
CCc1c(C)sc2ncn(C3CCN(C(=O)C4CCCC(OC)C4)CC3)c(=O)c12 (stereo unspecified)	i	i	42	i
N[C@H](Cc1ccc(Cl)cc1)c1nc2ccc(-c3cn[nH]c3)cc2c(=O)[nH]1	i	i	94.1	i
COc1ccccc1/C=C1/SC(=S)N(CCCCCC(=O)O)C1=O	i	i	58	i
COCc1c(C(=O)N/N=C/c2ccccc2Cl)nnn1-c1nonc1N	i	i	i	i
COc1ccc(C(N)C(=O)N2CCC(Nc3ccc4[nH]ncc4c3)CC2)cc1 (stereo unspecified)	i	i	i	i
CCN(CC)c1ccc2c(c1)OC(N)=C(C#N)C2c1cccs1 (stereo unspecified)	i	i	53	i
SMILES	MITF primary	FBW7 activator	TEAD-YAP inh	GPR151 activ
O=C(NCc1ccccc1Cl)C1CCCN1S(=O)(=O)c1cccc2nsnc12 (stereo unspecified)	i	i	i	i
CCOc1ccc2nc(N(CC3CCCO3)C(=O)Cc3ccc4c(c3)OCO4)sc2c1 (stereo unspecified)	i	i	i	i
Cc1[nH]c2ccc(F)cc2c1CCNS(=O)(=O)c1cc([N+](=O)[O-])ccc1Cl	i	i	61.3	i
COc1cccc(-c2cnc(NCc3cccc(F)c3)n2C)c1	i	i	45	i
COc1ccc(NS(=O)(=O)c2ccc3ccccc3c2)c(OC)c1	i	i	i	i
COc1cccc(C(=O)Nc2ccc3nc(N4CCN(c5ncccn5)CC4)cc(C)c3c2)c1OC	i	i	42.9	i
